Measured values from ChEMBL document CHEMBL2218924, “A broad activity screen in support of a chemogenomic map for kinase signalling research and drug discovery” (Biochem J, 2013).

What was measured:
[1] = biological target: T1, Aurora kinase C (Homo sapiens) (UniProt Q9UQB9); details: at 1 µM
T1 sequence (whole entry): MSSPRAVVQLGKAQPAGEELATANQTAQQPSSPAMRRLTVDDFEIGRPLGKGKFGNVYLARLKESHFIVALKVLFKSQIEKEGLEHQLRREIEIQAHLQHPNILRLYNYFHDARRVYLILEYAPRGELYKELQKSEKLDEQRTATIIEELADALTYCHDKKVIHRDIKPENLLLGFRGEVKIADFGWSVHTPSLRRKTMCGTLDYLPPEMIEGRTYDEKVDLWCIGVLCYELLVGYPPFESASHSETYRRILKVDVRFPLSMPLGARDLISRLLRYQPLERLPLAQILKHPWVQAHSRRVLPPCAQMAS

[2] = biological target: T1, Aurora kinase C (Homo sapiens); details: at 10 µM
[3] = biological target: Tyrosine-protein kinase receptor UFO (Homo sapiens) (UniProt P30530); details: at 1 µM
[4] = biological target: Tyrosine-protein kinase receptor UFO (Homo sapiens) (UniProt P30530); details: at 10 µM
[5] = biological target: Protein-tyrosine kinase 6 (Homo sapiens) (UniProt Q13882); details: at 1 µM
[6] = biological target: Protein-tyrosine kinase 6 (Homo sapiens) (UniProt Q13882); details: at 10 µM
[7] = biological target: Tyrosine-protein kinase BTK (Homo sapiens) (UniProt Q06187); details: at 1 µM
[8] = biological target: Tyrosine-protein kinase BTK (Homo sapiens) (UniProt Q06187); details: at 10 µM
[9] = biological target: Tyrosine-protein kinase Blk (Homo sapiens) (UniProt P51451); details: at 1 µM
[10] = biological target: Tyrosine-protein kinase Blk (Homo sapiens) (UniProt P51451); details: at 10 µM

Tyrosine-protein kinase BTK (Homo sapiens), sequence (Q06187 whole entry): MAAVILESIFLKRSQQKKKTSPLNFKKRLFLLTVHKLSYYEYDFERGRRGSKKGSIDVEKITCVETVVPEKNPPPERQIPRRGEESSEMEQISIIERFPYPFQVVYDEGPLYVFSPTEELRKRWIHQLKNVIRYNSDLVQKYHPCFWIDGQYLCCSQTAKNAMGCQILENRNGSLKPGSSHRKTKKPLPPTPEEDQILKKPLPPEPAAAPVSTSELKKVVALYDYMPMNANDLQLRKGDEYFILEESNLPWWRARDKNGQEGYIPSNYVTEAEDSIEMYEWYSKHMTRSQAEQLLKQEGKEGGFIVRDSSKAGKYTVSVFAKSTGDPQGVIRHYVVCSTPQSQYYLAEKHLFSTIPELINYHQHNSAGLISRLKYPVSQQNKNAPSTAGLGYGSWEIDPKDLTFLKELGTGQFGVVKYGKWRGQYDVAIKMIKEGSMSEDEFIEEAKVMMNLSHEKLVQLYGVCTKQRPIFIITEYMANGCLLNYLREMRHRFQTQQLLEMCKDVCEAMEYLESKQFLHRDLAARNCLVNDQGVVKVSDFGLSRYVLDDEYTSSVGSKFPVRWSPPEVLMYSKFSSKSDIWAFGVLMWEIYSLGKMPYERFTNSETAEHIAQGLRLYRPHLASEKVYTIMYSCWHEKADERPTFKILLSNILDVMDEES
Protein-tyrosine kinase 6 (Homo sapiens), sequence (Q13882 whole entry, looked up): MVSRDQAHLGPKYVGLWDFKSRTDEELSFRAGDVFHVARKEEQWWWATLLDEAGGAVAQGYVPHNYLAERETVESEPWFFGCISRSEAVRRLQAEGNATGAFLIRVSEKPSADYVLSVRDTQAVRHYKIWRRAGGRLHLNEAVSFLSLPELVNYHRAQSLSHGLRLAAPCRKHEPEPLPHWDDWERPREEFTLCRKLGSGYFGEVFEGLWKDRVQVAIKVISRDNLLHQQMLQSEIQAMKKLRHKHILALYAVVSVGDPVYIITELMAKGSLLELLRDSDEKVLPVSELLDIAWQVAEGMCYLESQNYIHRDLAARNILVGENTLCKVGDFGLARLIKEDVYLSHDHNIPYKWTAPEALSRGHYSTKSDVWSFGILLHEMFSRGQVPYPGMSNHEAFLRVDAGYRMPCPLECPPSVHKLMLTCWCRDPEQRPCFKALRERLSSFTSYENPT
Tyrosine-protein kinase receptor UFO (Homo sapiens), sequence (P30530 whole entry): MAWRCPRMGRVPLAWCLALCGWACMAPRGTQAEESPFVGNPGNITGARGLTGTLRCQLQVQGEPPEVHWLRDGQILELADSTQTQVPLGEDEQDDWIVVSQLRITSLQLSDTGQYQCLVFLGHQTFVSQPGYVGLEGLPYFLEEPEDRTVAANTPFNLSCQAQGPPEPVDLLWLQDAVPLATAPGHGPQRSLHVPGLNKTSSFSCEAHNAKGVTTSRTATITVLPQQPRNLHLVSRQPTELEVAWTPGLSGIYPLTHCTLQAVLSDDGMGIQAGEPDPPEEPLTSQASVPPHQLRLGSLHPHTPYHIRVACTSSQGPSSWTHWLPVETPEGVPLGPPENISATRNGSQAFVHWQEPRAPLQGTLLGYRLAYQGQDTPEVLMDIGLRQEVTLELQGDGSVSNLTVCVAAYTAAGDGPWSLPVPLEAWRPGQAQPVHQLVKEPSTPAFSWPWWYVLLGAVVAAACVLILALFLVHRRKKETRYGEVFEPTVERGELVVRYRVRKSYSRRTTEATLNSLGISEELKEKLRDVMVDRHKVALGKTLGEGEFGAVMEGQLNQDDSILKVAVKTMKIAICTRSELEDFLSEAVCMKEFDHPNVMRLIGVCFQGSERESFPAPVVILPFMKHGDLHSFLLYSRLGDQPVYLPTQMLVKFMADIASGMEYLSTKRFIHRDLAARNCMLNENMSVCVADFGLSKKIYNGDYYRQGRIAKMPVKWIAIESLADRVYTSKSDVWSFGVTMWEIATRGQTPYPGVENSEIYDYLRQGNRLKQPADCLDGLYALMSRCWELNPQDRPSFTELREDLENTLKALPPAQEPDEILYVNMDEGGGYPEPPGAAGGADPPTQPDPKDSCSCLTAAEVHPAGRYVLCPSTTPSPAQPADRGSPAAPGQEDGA
Tyrosine-protein kinase Blk (Homo sapiens), sequence (P51451 2-505 limits assumed): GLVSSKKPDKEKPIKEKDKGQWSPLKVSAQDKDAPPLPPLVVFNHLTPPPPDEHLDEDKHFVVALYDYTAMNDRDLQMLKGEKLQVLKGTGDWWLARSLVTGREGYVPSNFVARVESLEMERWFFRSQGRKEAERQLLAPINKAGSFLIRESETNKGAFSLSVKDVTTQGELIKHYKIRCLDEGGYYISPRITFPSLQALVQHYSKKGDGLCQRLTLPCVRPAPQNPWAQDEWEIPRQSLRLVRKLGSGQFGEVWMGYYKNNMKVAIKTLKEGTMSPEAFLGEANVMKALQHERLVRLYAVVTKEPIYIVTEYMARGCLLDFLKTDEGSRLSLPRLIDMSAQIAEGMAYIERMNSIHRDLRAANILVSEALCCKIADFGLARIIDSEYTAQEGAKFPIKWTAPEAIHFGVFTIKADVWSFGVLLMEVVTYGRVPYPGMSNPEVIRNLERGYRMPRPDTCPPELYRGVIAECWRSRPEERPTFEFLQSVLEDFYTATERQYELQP

SMILES	residual activity [1] [%]	residual activity [2] [%]	residual activity [3] [%]	residual activity [4] [%]	residual activity [5] [%]	residual activity [6] [%]	residual activity [7] [%]	residual activity [8] [%]	residual activity [9] [%]	residual activity [10] [%]
CC(C)n1cnc2c(NCc3ccccc3)nc(NCCCO)nc21	95	89	105	75	89	82	93	94	78	71
COc1ccc(OC)c2c(=S)c3ccccc3[nH]c12	78	75	96	83	104	104	96	82	111	96
O=C1Nc2cc(Br)ccc2/C1=C1/Nc2ccccc2/C1=N\O	74	76	52	39	90	102	1	0	1	5
O=C1Nc2ccc(Br)cc2/C1=C\c1cc2c([nH]1)CCCC2	82	69	72	62	107	107	–	109	82	38
NC(=O)c1ccc2[nH]c(-c3ccc(Oc4ccc(Cl)cc4)cc3)nc2c1	72	79	107	70	102	103	89	86	103	77
Cc1cc2ncc(-c3ccccc3)nc2cc1C	104	87	100	88	103	101	94	105	–	95
Cc1cncc2cccc(S(=O)(=O)N3CCCN(C(=O)CN)C[C@H]3C)c12	5	1	88	74	–	–	–	–	122	75
O=C1c2ccccc2-[n+]2ccc3c([nH]c4ccccc43)c21	83	72	73	62	97	80	94	87	95	76
O=C1NC(=O)/C(=C\c2ccc3nccnc3c2)S1	106	59	75	54	99	103	99	93	114	79
Cc1nc(-c2ccccc2)c(-c2ccncc2)o1	93	81	112	79	59	43	91	83	95	80
CC[n+]1c(/C=C/N(C)c2ccccc2)n(-c2ccccc2)c2ccc(-c3nc4ccccc4s3)cc21	107	93	134	58	109	94	87	58	100	55
c1ccc(-c2n[nH]c3c2oc2ccccc23)cc1	–	–	81	73	–	–	–	–	98	49
Cn1nc2c3c(cccc31)C(=O)c1ccccc1-2	72	58	90	63	103	–	94	76	111	91
CC(C)n1cnc2/c(=N/c3cccc(Cl)c3)nc(NCCO)[nH]c21	74	52	94	44	105	100	72	32	79	15
CCN(CC)C(=O)c1ccc(Nc2nc(OCC3CCCCC3)c3nc[nH]c3n2)cc1	1	2	27	7	54	11	34	-2	20	1
Cc1cccc(-c2[nH]c(C(C)(C)C)nc2-c2ccc3c(c2)OCO3)n1	–	82	87	81	–	102	–	–	–	106
O=C(O)c1ccc2c3c1cccc3c(=O)n1c3ccccc3nc21	82	43	61	35	110	105	88	83	99	81
Oc1c2ccccc2c2c3c(cccc13)N=N2	9	4	50	17	95	95	88	57	97	45
COc1ccc(S(=O)(=O)N(CCO)c2ccccc2CN(C)C/C=C/c2ccc(Cl)cc2)cc1	83	88	107	82	100	88	–	93	99	58

SMILES	residual activity [1] [%]	residual activity [2] [%]	residual activity [3] [%]	residual activity [4] [%]	residual activity [5] [%]	residual activity [6] [%]	residual activity [7] [%]	residual activity [8] [%]	residual activity [9] [%]	residual activity [10] [%]
O=C1Nc2ccccc2/C1=C1/Nc2ccccc2/C1=N\OCCC(O)CO (stereo unspecified)	43	30	12	5	56	53	12	-2	4	0
COc1cc2ncnc(Nc3ccc(Oc4ccccc4)cc3)c2cc1OC	59	59	54	25	7	4	15	2	0	0
COc1cccc(-c2cc(=O)c3ccccc3o2)c1N	99	94	119	111	105	105	94	100	114	103
CC#CC(=O)Nc1cc2c(Nc3ccc(F)c(Cl)c3)ncnc2cn1	99	73	82	74	99	97	47	16	82	49
N#CC(C#N)=C(N)/C(C#N)=C/c1ccc(O)cc1	–	–	92	87	–	–	94	118	–	–
C[C@@H](N)[C@H]1CC[C@H](C(=O)Nc2ccncc2)CC1	96	72	102	103	97	89	101	104	92	100
CC(=O)O/N=C1\C(=C2\C(=O)Nc3cc(Br)ccc32)Nc2ccccc21	89	82	77	44	99	77	25	4	19	3
COc1ccc(C(=O)Nc2sc3c(c2C(N)=O)CCCC3)cc1OC	97	76	76	76	108	114	84	118	109	94
O=C1NC(=O)/C(=C/c2ccc3c(c2)OC(F)(F)O3)S1	110	80	98	84	110	104	86	95	119	94
Cc1ccc(NC2=CC(=O)c3sc(C)nc3C2=O)cc1	85	85	103	112	111	108	93	86	112	96
c1ccc2c(-c3ccncc3)c[nH]c2c1	66	46	81	75	95	75	99	–	–	107
COc1cc2ncc(-c3ccccc3)nc2cc1OC	–	–	96	84	–	–	–	–	–	–
N#Cc1cnc2cnc(NCc3cccnc3)cc2c1Nc1ccc(F)c(Cl)c1	71	54	19	22	–	–	70	58	4	3
COc1cc2ncnc(Nc3ccc(O)c(Br)c3)c2cc1OC	45	10	36	17	18	1	80	33	21	3
N#CCCc1ccc2c(c1)-c1[nH]c3ccc([N+](=O)[O-])cc3c1CC(=O)N2	63	22	57	35	–	–	79	66	24	11
COc1cc2ncnc(N3CCN(C(=O)Nc4ccc(Oc5ccccc5)cc4)CC3)c2cc1OC	71	25	71	60	98	98	92	112	100	72
Nc1ccc2ncnc(NCCc3ccc(Oc4ccccc4)cc3)c2c1	89	87	72	33	95	79	95	94	68	18
O=[N+]([O-])c1ccc(-c2nc(-c3ccc(F)cc3)c(-c3ccncc3)[nH]2)cc1	107	92	120	106	36	31	91	56	110	98
